Assay results from PubChem BioAssay AID1159580 (chemical genetic matrix, 2015).
The campaign covered roughly 5,500 compounds. About 2,000 (36%) were called active. Not shown: some 18% with an inconclusive outcome. Rule as the data show it: active = normalized growth mostly below about 0.91 (no sharp cut-off); inconclusive = no clear call, values can overlap the other calls; inactive = mostly above about 0.92. The list shows a part of the results.

Assay: chemical genetic growth profiling, strain panel (AID 1159580);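 also: tested at 20 µM; growth read once vehicle control cultures reached saturation at 30 °C; 1 = growth at the plate median or of vehicle wells; lower values mean less growth of the strain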
Details: S. cerevisiae deletion strains, growth OD
[1] = locus YBR021W, strain FUR4, hits give low values
[2] = locus YBR229C, strain ROT2, hits give low values
[3] = locus YCL029C, strain bik1, hits give low values
[4] = locus YDL035C, strain GPR1, hits give low values
[5] = locus YDL074C, strain BRE1, hits give low values
[6] = locus YDL101C, strain DUN1, hits give low values
[7] = locus YDL185W, strain tfp1, hits give low values
[8] = locus YDL192W, strain arf1, hits give low values
[9] = locus YDR101C, strain arx1, hits give low values
[10] = locus YDR162C, strain NBP2, hits give low values
[11] = locus YDR318W, strain mcm21, hits give low values
[12] = locus YDR388W, hits give low values
[13] = locus YDR502C, strain sam2, hits give low values
[14] = locus YEL061C, strain CIN8, hits give low values
[15] = locus YER110C, hits give low values
[16] = locus YER155C, strain BEM2, hits give low values
[17] = locus YER167W, strain BCK2, hits give low values
[18] = locus YGL078C, strain dbp3, hits give low values
[19] = locus YGL086W, strain mad1, hits give low values
[20] = locus YGL248W, strain PDE1, hits give low values
[21] = locus YGR078C, strain PAC10, hits give low values
[22] = locus YGR135W, strain pre9, hits give low values
[23] = locus YGR252W, strain gcn5, hits give low values
[24] = locus YHR030C, strain SLT2, hits give low values
[25] = locus YHR079C, strain IRE1 (second series), hits give low values
[26] = locus YHR094C, strain hxt1, hits give low values
[27] = locus YHR129C, strain ARP1, hits give low values
[28] = locus YHR200W, strain rpn10, hits give low values
[29] = locus YIL066C, strain RNR3, hits give low values
[30] = locus YIL073C, strain SPO22, hits give low values
[31] = locus YIL125W, strain kgd1, hits give low values
[32] = locus YIR030C, strain dcg1, hits give low values
[33] = locus YJL095W, strain BCK1, hits give low values
[34] = locus YJL134W, strain LCB3, hits give low values
[35] = locus YJL168C, strain set2, hits give low values
[36] = locus YJL187C, strain SWE1 (second series), hits give low values
[37] = locus YJR043C, strain POL32, hits give low values
[38] = locus YJR075W, strain HOC1, hits give low values
[39] = locus YKL009W, strain mrt4, hits give low values
[40] = locus YKL068W, hits give low values
[41] = locus YKL085W, strain MDH1 (second series), hits give low values
[42] = locus YKL085W, strain MDH1, hits give low values
[43] = locus YKR001C, strain vps1, hits give low values
[44] = locus YLR039C, strain RIC1, hits give low values
[45] = locus YLR058C, strain SHM2, hits give low values
[46] = locus YLR102C, strain apc9, hits give low values
[47] = locus YLR262C, strain YPT6, hits give low values
[48] = locus YLR268W, strain sec22, hits give low values
[49] = locus YLR330W, strain CHS5, hits give low values
[50] = locus YLR342W, strain FKS1 (second series), hits give low values
[51] = locus YLR371W, strain rom2, hits give low values
[52] = locus YLR418C, strain cdc73, hits give low values
[53] = locus YML016C, strain PPZ1, hits give low values
[54] = locus YML032C, strain rad52, hits give low values
[55] = locus YML124C, strain tub3, hits give low values
[56] = locus YMR078C, strain ctf18, hits give low values
[57] = locus YMR223W, strain ubp8, hits give low values
[58] = locus YMR307W, strain GAS1, hits give low values
[59] = locus YNL067W, strain RPL9B, hits give low values
[60] = locus YNL128W, strain TEP1, hits give low values
[61] = locus YNL233W, strain BNI4, hits give low values
[62] = locus YNL250W, strain rad50, hits give low values
[63] = locus YNL271C, strain bni1, hits give low values
[64] = locus YNL298W, strain CLA4, hits give low values
[65] = locus YNL307C, strain MCK1, hits give low values
[66] = locus YNL322C, strain KRE1, hits give low values
[67] = locus YNR052C, strain pop2, hits give low values
[68] = locus YOL147C, strain pex11, hits give low values
[69] = locus YOR061W, strain CKA2, hits give low values
[70] = locus YOR069W, strain VPS5, hits give low values
[71] = locus YOR136W, strain idh2, hits give low values
[72] = locus YOR144C, strain elg1, hits give low values
[73] = locus YOR184W, strain ser1, hits give low values
[74] = locus YOR316C, strain cot1, hits give low values
[75] = locus YPR119W, strain clb2, hits give low values
[76] = locus YPR141C, strain kar3, hits give low values
[77] = locus YPR163C, strain tif3, hits give low values
[78] = locus YPR167C, strain met16, hits give low values
[79] = strain wtn01, hits give low values

Measured: normalized growth

CC(C)C1COc2cc3oc(=O)ccc3cc2O1 (stereo not given)
active: [1] 0.0979 | [2] 0.837 | [3] 0.616 | [4] 0.389 | [5] 0.287 | [6] 0.293 | [7] 0.874 | [8] 0.0841 | [9] 0.714 | [10] 0.0569 | [11] 0.546 | [12] 0.241 | [13] 0.289 | [14] 0.17 | [15] 0.698 | [16] 0.592 | [17] 0.503 | [19] 0.589 | [20] 0.257 | [21] 0.191 | [22] 0.366 | [23] 0.209 | [24] 0.0511 | [25] 0.89 | [26] 0.92 | [27] 0.396 | [28] 0.433 | [29] 0.223 | [30] 0.122 | [32] 0.701 | [33] 0.0654 | [34] 0.906 | [35] 0.834 | [36] 0.497 | [37] 0.218 | [38] 0.688 | [43] 0.0786 | [44] 0.106 | [45] 0.466 | [46] 0.887 | [47] 0.148 | [48] 0.443 | [49] 0.0515 | [50] 0.0669 | [51] 0.0882 | [52] 0.125 | [53] 0.381 | [54] 0.639 | [55] 0.738 | [56] 0.792 | [57] 0.44 | [58] 0.196 | [59] 0.711 | [60] 0.348 | [61] 0.285 | [63] 0.728 | [64] 0.754 | [65] 0.157 | [66] 0.0872 | [67] 0.145 | locus YOL006C, strain TOP1, hits give low values 0.152 | [68] 0.66 | [69] 0.101 | [70] 0.519 | [71] 0.842 | [72] 0.843 | [73] 0.262 | [74] 0.875 | [75] 0.336 | [77] 0.703 | [78] 0.636 | [79] 0.394
inactive: [18] 0.976 | [31] 0.958 | [39] 0.916 | [40] 0.964 | [41] 0.945 | [42] 0.945 | [62] 0.989 | locus YOL012C, strain htz1 0.681 | [76] 0.959

CC(C)(O)[C@@H]1Cc2cc3ccc(=O)oc3cc2O1
inactive: [1] 1.03 | [2] 1 | [3] 1.01 | [4] 1.02 | [5] 1.04 | [6] 1.01 | locus YDL134C, strain PPH21, hits give low values 1 | [7] 1.02 | [8] 1.03 | [9] 1 | locus YDR150W, strain NUM1, hits give low values 1 | [10] 0.989 | [11] 1.01 | [12] 1.01 | [13] 1.04 | [14] 1 | [15] 1.01 | [16] 1 | [17] 1.02 | [18] 1.01 | [19] 1.03 | [20] 1.01 | [21] 1 | [22] 0.996 | locus YGR229C, strain SMI1, hits give low values 1.04 | [23] 0.991 | [24] 1.01 | [25] 1 | [26] 1.01 | [27] 1.01 | [28] 1.03 | [29] 1.01 | [30] 1.02 | [31] 1.02 | [32] 1.02 | [33] 1.03 | [34] 1.02 | [35] 1.03 | [36] 1.01 | [37] 1.01 | [38] 1.01 | [39] 1.01 | [40] 1.02 | [41] 1 | [42] 1 | [43] 1.01 | [44] 1.01 | [45] 1.01 | [46] 1.02 | [47] 0.995 | [48] 1.03 | [49] 1.01 | [50] 1.07 | [51] 1.02 | [52] 0.989 | [53] 1.01 | [54] 1.02 | [55] 1.02 | [56] 1.03 | [57] 0.997 | [58] 1.1 | [59] 0.999 | [60] 1.02 | [61] 1.02 | [62] 1 | [63] 1 | [64] 1.01 | [65] 1.03 | [66] 1.01 | [67] 1.01 | locus YOL012C, strain htz1 1.44 | [68] 1.01 | [69] 1.01 | [70] 1.01 | [71] 1.02 | [72] 1 | [73] 1 | [74] 1.05 | locus YPL241C, strain CIN2, hits give low values 1.01 | [75] 1.02 | [76] 1.01 | [77] 1.01 | [78] 1.03 | [79] 1.05
